Assay outcomes from PubChem.
Menin MLL FP TR: displaces Texas Red mutant MLL peptide from human menin | Menin + Texas Red MLL mutant peptide, fluorescence polarization | Potency, µM (titrated, usually from 61.6 µM), for inactives: at the top dose FP activity change, negative = inhibition, actives largely listed as inhibitors | 0.23% of 270,000 active; active means well fitted inhibition curve with a large enough effect in the polarisation, with a control signal flat, not every such curve was filed as active; inconclusive means small, poorly fitted or top-dose-only effect, or effect the other way, or a change in a side signal; inactive means no such curve, though single readings can be large or run the other way; the % refers to the polarisation; further: potency means the concentration at half of the fitted maximal effect; % of control where 0% means no effect
p53 reactivation: mutant p53 re-activation in reporter cells; 0.063% of 320,000 active; AID 504706; Potency, µM (series often up to 92.2 µM), inactives show top-dose activity change, positive = activation, most hits filed as activators; H1299 p53-A138V BP100-luciferase reporter, luminescence, 24 h; active means well fitted activation curve with a large enough effect; inconclusive means small, poorly fitted or top-dose-only effect; inactive means no such curve, though single readings can be large or run the other way; further: potency means the concentration at half of the fitted maximal effect; % of control where 0% means no effect; nearly all actives have a fitted effect of over 45% in size
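p53-null H1299 cells stably carrying temperature-sensitive p53-A138V and a BP100-luciferase reporter were pinned with compounds (4-point, 1:5 series) and held 24 hrs at 37 deg C. Luminescence was read 10 min after detection reagent.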
Menin MLL FP FL: menin-MLL binding inhibition, fluorescein peptide; FP activity change, % at 61.4 µM; 290,000 tested, under 10 active; Fluorescence polarization, fluorescein-MLL peptide displacement from menin; AID 1766; active means well fitted curve in the direction sought with a large enough effect in the polarisation, not every such curve was filed as active; inconclusive means small, poorly fitted or top-dose-only effect, or effect the other way, or a change in a side signal; inactive means no such curve, though single readings can be large or run the other way; the % refers to the polarisation; further: % of control where 0% means no effect
ClpP mod: qHTS Assay for Activators of ClpP; ATP-dependent Clp protease proteolytic subunit (Bacillus subtilis (strain 168)), P80244; purified B. subtilis ClpP, FRET peptide cleavage, 20 min; Potency, µM (series often up to 57.5 µM), without a hit: at the top dose activity change, negative = active; 1.9% of 340,000 active; AID 651965, 2013; active means well fitted falling curve with a large enough effect; inconclusive means small, poorly fitted or top-dose-only effect; inactive means no such curve, though single readings can be large or run the other way; further: potency means the concentration at half of the fitted maximal effect; the source files actives as falling curves though it sought activators and does not explain the sign; nearly all actives have a fitted effect of over 65% in size
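FRET quenching reversal measured ClpP activation: 10 microg/mL B. subtilis ClpP at pH 8 with the FRET-FV decapeptide, read at 430 nm after 320 nm excitation. The 20-min minus 0-min signal was scaled between DMSO/no-enzyme wells and ADEP (5.8 microM final).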
CXXC DNA block: inhibitors of human MLL CXXC domain-DNA interaction | Q03164 | MLL-CXXC / FITC-HOXA9 DNA fluorescence polarization | Potency, µM (highest dose often 115 µM), without a hit: top-dose activity change, negative = inhibition, actives largely listed as inhibitors | 0.037% of 290,000 active | AID 2662; active means well fitted inhibition curve with a large enough effect in the polarisation, with a control signal flat, not every such curve was filed as active; inconclusive means small, poorly fitted or top-dose-only effect, or effect the other way, or a change in a side signal; inactive means no such curve, though single readings can be large or run the other way; the % refers to the polarisation; further: potency means the concentration at half of the fitted maximal effect
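Steps: dispense CXXC domain solution (7 uM) → pin compounds or unlabeled HOX-A9 DNA control → 5 min ambient → add FLSN-HOX-A9 solution (50 nM) → spin → 30 min ambient → fluorescence polarization. Tris pH 7.5/NaCl/DTT/BSA buffer.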
Active calls of the source: *; ? = inconclusive; . = not tested or not shown; ! = not active in a repeat; [ ] = another dose, or the depositor's remark. Only a selection was taken, and hits are over-represented in it overall.

SMILES | Menin MLL FP TR | p53 reactivation | Menin MLL FP FL | ClpP mod | CXXC DNA block
Cc1cc(N2CCN(c3ccccc3)CC2)n2cc(-c3ccccc3)nc2n1 | -12.8% | 4.1% | 2.1 | ? | 2.6%
CCOc1nc(NC(=O)NS(=O)(=O)c2cccc(Cl)c2)nc(-c2ccccc2)n1 | 11.6% | 24.2% | 1.4 | 28.2µM* | -3.7%
O=C1C(SC(F)(F)C(F)F)=C(C(F)(F)F)OC2C3C=CC(C3)C12 (stereo not given) | . | 5.6% | 0.9 | 15.8µM* | -0.1%
CCCCN1CC[C@H]2C=CC[C@@H](C(=O)NCc3cccnc3)[C@H]2C1=O | . | . | . | 0.0% | .
Cc1ccc(Nc2nc(-c3ccc(S(=O)(=O)N4CCCC4)cc3)cs2)cc1C | ? | 4.2% | -0.4 | ? | -1.6%
O=C(NNc1ccc(F)cc1F)c1cccs1 | . | . | . | -1.4% | .
CCOC(=O)C(C)Sc1ncnc2c1c(-c1ccccc1)cn2-c1ccc(OC)cc1 (stereo not given) | 6.0% | -20.2% | -1.5 | 25.1µM* | -0.4%
CC(C)(C)c1cc(NC(=O)CSc2nnc(N)s2)n(-c2ccccc2)n1 | 21.9% | -9.0% | 4.1 | 28.2µM* | -8.1%
Cn1cc(S(=O)(=O)c2ccc(Cl)cc2)c(=O)c2cc(F)c(N3CCCCCC3)cc21 | . | . | . | -16.5% | .
COc1ccc2nc3c(cc2c1)Cn1c-3nc2ccccc2c1=O | -6.0% | . | 9.1 | . | .
COc1cccc(-c2nn(C)c3sc(C(=O)NCc4ccccn4)cc23)c1 | -19.9% | -9.9% | 1.9 | 28.2µM* | 13.4%
Cc1cc2ccccc2c(=O)n1CC(=O)NCC1COc2ccccc2O1 (stereo not given) | -17.8% | -2.9% | 3.7 | 25.1µM* | 0.6%
CC(=O)c1ccc(N2CCN(C(=O)c3cc(-c4ccc5c(c4)OCO5)nc4ccccc34)CC2)cc1 | -17.6% | 17.7% | -1.9 | 31.6µM* | 14.2%
Clc1ccc2nc(-c3ccncc3)cc(-c3ccccc3)c2c1 | -25.3% | 2.6% | 1.1 | -2.5% | -12.0%
Cc1ccccc1CNC(=O)c1cc2cccc3c2n1CC(C)S3 (stereo not given) | . | . | . | 39.8µM* | .
Cc1cccc(-c2noc(-c3ccc(NCc4cccnc4)c([N+](=O)[O-])c3)n2)c1 | . | . | . | -0.5% | .
N#Cc1sc2nc(-c3cccs3)cc(-c3ccccc3)c2c1N | 12.6µM* | 0.0% | ? | -5.1% | 16.6%
O=C(Nc1cccc2c1CCCC2)c1cc([N+](=O)[O-])cc([N+](=O)[O-])c1 | ? | 27.5% | 1.7 | 28.2µM* | 8.8%
CCOc1ccc2[nH]c(C)c(CN3CCN(C)CC3)c(=O)c2c1 | -7.6% | -2.1% | -6.0 | -3.9% | 21.9%
COc1ccc(N2CCN(c3cc(C)c4ccc(C)cc4n3)CC2)cc1 | -9.9% | -2.6% | 2.8 | -28.1% | 11.4%
COc1ccc(NC(=O)C(c2ccccc2F)n2c(=O)c(-c3cc4ccccc4[nH]3)nc3ccccc32)cc1 (stereo not given) | . | . | . | -2.3% | .
CN1CCN(C(=O)Nc2cccc3ccccc23)CC1 | -0.3% | 1.9% | 3.4 | 15.8µM* | 4.5%
CC(C)=CCC/C(C)=C/CC/C(C)=C/CC/C(C)=C/C(=O)O | -18.6% | . | 0.5 | . | .
CC[C@H](C)[C@H](NC(=O)[C@H](CCC(=O)O)NC(=O)CNC(=O)[C@@H](NC(=O)[C@H](CCC(=O)O)NC(=O)[C@H](CCC(=O)O)NC(=O)[C@H](CC(C)C)NC(=O)CNC(=O)[C@@H]1CCCN1C(=O)[C@H](CCC(=O)O)NC(=O)[C@@H](N)[C@@H](C)O)C(C)C)C(=O)N[C@@H](CCC(=O)O)C(=O)N[C@@H](CCC(N)=O)C(=O)N[C@@H](CCCCN)C(=O)N[C@@H](CCC(N)=O)C(=O)N[C@@H](CC(C)C)C(=O)N[C@@H](CCC(N)=O)C(=O)O | -3.8% | . | -1.3 | . | .
O=C(O)c1nn(CC(=O)N2CCCCCC2)c(=O)c2ccccc12 | -4.2% | -2.4% | -1.7 | 28.2µM* | 16.6%
SMILES | Menin MLL FP TR | p53 reactivation | Menin MLL FP FL | ClpP mod | CXXC DNA block
CCCCc1c(O)c2ccccc2[nH]c1=O | 9.1% | -1.3% | 1.9 | 25.1µM* | 8.7%
COc1cc2c(NC3CCN(C)CC3)nc(N3CCCN(C)CC3)nc2cc1OCC1CCCCN1 (stereo not given) | . | . | . | 4.1% | .
Cc1cccc(NC(=O)CSc2ncc(-c3ccc(Br)cc3)[nH]2)c1 | . | . | . | 2.3% | .
Cc1ccc2nc(Cl)c3cc(C(=O)N(CCN(C)C)Cc4ccco4)sc3c2c1 | ? | 10.5% | 0.7 | 25.1µM* | -5.2%
Cc1ccc(C)c(-c2ccc(C(=O)O)o2)c1 | ? | . | -1.0[138 µM] | . | .
CCOc1cc2[nH]c(=O)n(CCCCCC(=O)NCc3ccco3)c(=O)c2cc1OCC | 9.3% | -3.0% | 3.8 | 22.4µM* | 2.0%
O=c1c2ccccc2sn1-c1ccc(Cl)c(S(=O)(=O)N2CCOCC2)c1 | . | . | . | 0.0% | .
O=C(Nc1cccc2ccccc12)N1CCOCC1 | -12.4% | 18.6% | -0.9 | 25.1µM* | 0.2%
Cc1ccccc1Cc1c(C)nc2c(C(=O)N3CCN(Cc4ccc5c(c4)OCO5)CC3)cnn2c1C | . | . | . | 31.6µM* | .
COc1ccc(CNc2oc(-c3ccc(COc4ccc(Cl)cc4)o3)nc2C#N)cc1 | . | . | . | 12.6µM* | .
CC(C)(C)c1ccc(C(=O)C[n+]2ccc(Cl)c3ccc(Cl)cc32)cc1 | . | . | . | -5.2% | .
O=C(O)CCc1ccc(-c2ccc(F)cc2)n1CC1CCCO1 (stereo not given) | -6.7% | -7.6% | 0.1 | 22.4µM* | -5.1%
CCNc1ncc2nc(-c3ccccc3)c(=O)n(Cc3cccc(OC)c3)c2n1 | 5.6% | . | 11.1 | . | .
CN(c1ccc(C(=O)Nc2cccnc2)cc1)S(C)(=O)=O | 12.6% | 11.0% | 0.1 | 28.2µM* | -6.6%
CC1(C)Cc2c(C#N)c(N3CCN(C(=O)c4ccccc4)CC3)nc(Cc3ccccc3)c2CO1 | -3.3% | -3.2% | -0.9 | 31.6µM* | 3.7%
N#Cc1c(-c2cccs2)cc(-c2cccnc2)nc1N | -17.9% | -15.8% | 5.9 | ? | -9.6%
CC(C)c1ccc(Nc2ncnc3c2nc2n3CCCC2)cc1 | . | . | . | -1.0% | .
NCCCCCC(=O)N/N=C/c1coc2ccccc2c1=O | . | 3.4% | 1.9 | 17.8µM* | 4.5%
COc1ccc(C(=O)Nc2cccc3c2CCCC3)cc1 | -3.5% | 0.9% | -2.1 | -8.3% | 8.9%
CC(=O)CCc1c(C)[nH]c2ccc(NC(C)=O)cc2c1=O | -9.3% | 1.7% | -0.4 | 25.1µM* | -5.2%
C=CCn1c(SCC(=O)NC(=O)NCCC)nnc1C1CCCCC1 | -9.7% | -2.4% | -0.1 | 3.16µM* | -7.1%
O=C(Cc1ccc([N+](=O)[O-])cc1)NCc1ccccc1Cl | -9.6% | -7.5% | -0.3 | 11.2µM* | 0.1%
Cc1ccc(N(CC(=O)Nc2ccc(Cl)cc2)S(=O)(=O)c2cccc3nonc23)cc1 | . | . | . | 1.1% | .
CCNc1c2c(nc3ccccc13)CC(C)(C)CC2=O | -10.9% | 0.8% | -0.5 | -7.6% | -3.2%
Cc1cc(N2CCOCC2)nc2cc(O)ccc12 | -0.1% | ? | -4.3 | 4.5% | -10.2%
O=C(CSc1ccc(-c2ccc(-n3cccn3)cc2)nn1)Nc1ccccc1F | . | 16.1% | . | 15.8µM* | .
CN1C(=O)c2ccccc2N(C)C1c1ccc2c(c1)OCO2 (stereo not given) | -3.1% | -3.1% | -0.5 | 25.1µM* | -9.5%
CCOc1ccc(Nc2oc(-c3cccs3)nc2C#N)cc1 | ? | . | 4.7 | 17.8µM* | -2.3%
